Hits are enriched below; roughly 3.3% of the tested compounds scored in any of these assays.
HTT aggregate: mutant huntingtin aggregation inhibition; PC12 HttQ103-GFP aggregates, Acumen cytometry, 40 h; Potency, µM (top dose mostly 46.1 µM), actives largely listed as inhibitors; 220,000 tested, 1.1% active; AID 1688; also: nearly all actives have a fitted effect of over 60% in size
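Ecdysone-promoter PC12 model expressing HTT exon 1 Q103 fused to GFP, induced by tebufenozide at 100 nM final. Compounds titrated; aggregates sized 1–25 µm scored on a 488 nm laser cytometer.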
PNC inhibitor: blocks assembly of the perinucleolar compartment; PC3M PTB-GFP, PNC prevalence imaging, 16 h; hits give low values; activity change (PNC), negative = inhibition, % at 10 µM; AID 2417; 140,000 tested, 3.1% active;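 active = readout at or below -70, meaning at least 70% loss of cells showing the perinucleolar compartment, a nuclear body marking cancer cells; inconclusive = readout between -30 and a set limit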
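PC3M cells stably expressing PTB-GFP, 750–1000 cells/well, treated 16 h at 37 °C with compound (23 nl of library stock), in duplicate. After paraformaldehyde fixation and Hoechst stain, imaged at 20x; PNC prevalence scored by image analysis.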
NPSR antagonist: blocks cAMP signaling of the human neuropeptide S receptor; 220,000 tested, 1% active; Q6W5P4; AID 1461; CHO-NPSR cells, cAMP TR-FRET, antagonist mode; Potency, µM (top dose mostly 38.3 µM), most hits filed as inhibitors; also: nearly all actives have a fitted effect of over 50% in size
Target sequence (Q6W5P4 whole entry, looked up): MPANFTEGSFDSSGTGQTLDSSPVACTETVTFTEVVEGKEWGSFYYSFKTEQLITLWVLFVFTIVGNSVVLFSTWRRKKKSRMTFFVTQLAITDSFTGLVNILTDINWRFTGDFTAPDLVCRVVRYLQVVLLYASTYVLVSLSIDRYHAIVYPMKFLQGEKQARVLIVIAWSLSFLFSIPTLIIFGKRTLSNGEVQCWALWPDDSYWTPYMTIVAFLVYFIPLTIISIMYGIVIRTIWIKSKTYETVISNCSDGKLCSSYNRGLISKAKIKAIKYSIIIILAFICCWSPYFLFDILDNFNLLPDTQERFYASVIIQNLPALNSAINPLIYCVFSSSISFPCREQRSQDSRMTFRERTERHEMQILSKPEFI
HTT ATP protect: Huntington cell model cytoprotection by ATP luminescence; PC12 HTT-Q103 induced, cytoprotection, ATP luminescence, 40 h; Potency, µM (series often up to 56.4 µM), most hits filed as activators; 230,000 tested, 0.14% active; also: nearly all actives have a fitted effect of over 45% in size
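Cells were plated at 1500 per well in phenol red-free DMEM with 5% equine and 5% calf serum. Tebufenozide (100 nM final) and compounds were added, then ATPlite reagent, and luminescence was read.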
12-hLO inh: blocks human 12-lipoxygenase activity. Potency, µM (series often up to 57.1 µM), usual class: inhibitors. 150,000 tested, 0.12% active. purified 12-hLO, xylenol orange hydroperoxide absorbance. P18054; also: nearly all actives have a fitted effect of over 55% in size
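Lipoxygenase turnover measured by absorbance at 573 and 405 nm after Fe-XO development. Human 12hLO 150 nM, arachidonate 40 uM, pH 7.0 Hepes buffer with detergent; 15 min compound preincubation, 30 min reaction.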
IMPase inh: membrane-permeable compound that blocks inositol monophosphatase. inhibition (IP1 accumulation), % at 46.1 µM. P97697. CHO-M1 cells, IP1 accumulation, HTRF TR-FRET ratio. AID 901. 120,000 tested, under 10 active; active = well fitted curve in the direction sought with a large enough effect in the signal ratio, not every such curve was filed as active; inconclusive = small, poorly fitted or top-dose-only effect, or a change in a side signal; inactive = no such curve, though single readings can be large or run the other way; the % refers to the signal ratio;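 also: cells stimulated with carbachol in lithium chloride buffer; higher means more IMPase inhibition seen as more IP1 and lower FRET ratio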
Target sequence (P97697 whole entry, looked up): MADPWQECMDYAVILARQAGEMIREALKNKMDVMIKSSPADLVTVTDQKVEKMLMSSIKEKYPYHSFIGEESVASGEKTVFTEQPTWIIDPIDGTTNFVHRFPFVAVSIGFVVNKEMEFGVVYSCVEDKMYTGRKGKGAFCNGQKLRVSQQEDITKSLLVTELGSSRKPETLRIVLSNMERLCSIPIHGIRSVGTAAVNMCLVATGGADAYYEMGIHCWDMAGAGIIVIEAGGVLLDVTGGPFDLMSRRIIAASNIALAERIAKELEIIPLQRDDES
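CHO-M1 cells (CHO stably expressing M1 receptor), compound up to 46 uM final, stimulated with carbachol (50 uM as added) in buffer with 50mM LiCl, pH 7.4, 30 min at 37C. Cytosolic IP1 read by TR-FRET; AC50 from Hill fits.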
Hits are given with their value; n = inactive; u = inconclusive; x = no result shown; [ ] = dose if it differs, or a comment. Unless noted, calls follow the shape of the dose curve; as a rule, active = well fitted curve in the direction sought with a large enough effect; inconclusive = small, poorly fitted or top-dose-only effect, or another doubt; inactive = no such curve, though single readings can be large; an effect the other way counts as inactive or inconclusive.

SMILES	HTT aggregate	PNC inhibitor	NPSR antagonist	HTT ATP protect	12-hLO inh	IMPase inh
CN(C)S(=O)(=O)Nc1ccccc1C(N)=O	3.55µM	u	u	n	n	n
Cc1ccc(C(=O)c2cc([N+](=O)[O-])ccc2N2CC(C)OC(C)C2)cc1 (stereo not drawn)	n	n	n	n[10 µM]	n	n
COc1ccc(-c2nnc(SCc3ccccc3)n2N)cc1	n	-108	n	n	n	n
COC(=O)[C@H]1Cc2c([nH]c3ccccc23)CN1C(=O)COc1ccc2c(C)cc(=O)oc2c1	x	x	x	n	x	x
COc1ccc(-n2c(Cc3cccn3C)nnc2SCC(=O)Nc2nccs2)cc1	n	-113.7	n	n[10 µM]	n	n
CC(=O)C1CCC2C3CC(C)C4=CC(=O)CC[C@@]4(C)C3C(O)C[C@@]12C (stereo partly drawn)	x	x	x	n	n	x
COc1ccccc1CNc1nc(-c2ccccc2OC)nc2ccccc12	x	x	x	n	x	x
Cc1cc(O)c2ccccc2c1O	u	x	x	n	x	x
CC1CCC2C(=O)N3C(CCC(C)[C@H]3c3ccccc3Br)C(=O)N2C1c1ccccc1Br (stereo partly drawn)	x	x	x	n[10 µM]	x	x
O=C(Nc1ccc(Nc2ccccc2)cc1)C(Cl)Cl	u	-91	n	n[10 µM]	n	x
C=C(C)C(=O)/C=C/CCC/C=C/C(=O)OCC	x	x	x	n	x	x
N#C/C(=C/c1ccc(N2CCCCC2)cc1)c1cccc(F)c1	n	n	n	n[1.9 µM]	n	n
CCOC(=O)N1CCN(C(=O)C2CCN(S(=O)(=O)N3CCCC3)CC2)CC1	n	n	n	n	n	n
Cc1ccc(F)cc1NC(=O)c1cnccn1	n	x	n	n	x	x
CC(=O)N(C)c1nc(-c2ccc(Cl)cc2)cs1	n	n	n	n	n	n
COc1ccc(OCc2cccc(C(=O)Nn3cc([N+](=O)[O-])cn3)c2)cc1	n	-99	n	n[10 µM]	n	n
Cc1cc(-n2c(C)cc(C(=O)CSc3nnnn3-c3ccc(Cl)cc3)c2C)no1	u	-100.0	n	n[10 µM]	n	n
c1ccc(Cn2nnc(-c3ccccc3)n2)cc1	n	-100.0	n	n[10 µM]	n	n
O=C(CNC(=O)c1ccccc1F)OCc1nc2ccccc2s1	n	x	n	x	x	x
CC(=NCCc1c(C)[nH]c2ccc(OC(F)(F)F)cc12)C1=C(O)CC(c2ccccc2)CC1=O (stereo not drawn)	n	x	10µM	n	x	x
CC1(C)Cc2c(ccc3ccccc23)C(=O)N1	11µM	n	n	n	n	n
Cc1nn(C)cc1CNC(=O)/C=C/c1cnn(C)c1	n	-109	n	x	n	x
O=C(c1ccco1)N1CCN(C(=O)C2CCCO2)CC1 (stereo not drawn)	n	-100	n	n[10 µM]	n	n
O=C(CSc1nc2ccccc2c2nc3ccccc3n12)NCc1ccco1	n	-83.2	n	n[10 µM]	n	n
O=C(Nc1cccc(F)c1)N1CC[C@@]2(CCCN(C(=O)c3csnn3)C2)C1	x	x	x	n	n	x
SMILES	HTT aggregate	PNC inhibitor	NPSR antagonist	HTT ATP protect	12-hLO inh	IMPase inh
COc1ccc(-c2nnc(NC(=O)c3ccc(S(=O)(=O)N4COCC4(C)C)cc3)o2)cc1	31.6µM	n	n	n	n	n
COc1ccccc1CNC(=O)CCn1c(=O)[nH]c2ccsc2c1=O	n	-100	n	n[10 µM]	n	n
CCN(CCNC(=O)C1CCN(Cc2nc(-c3cccc(Cl)c3)oc2C)CC1)c1ccccc1	10µM	n	u	n	n	n
CN(C)c1ncc2nc(-c3ccc(Cl)cc3)c(=O)n(Cc3cccs3)c2n1	x	x	x	n	x	x
O=C(Nc1ccccc1C(=O)O)/C(=C/c1ccc([N+](=O)[O-])cc1)NC(=O)c1ccc(Br)o1	n	x	n	n	x	x
N#CC(=NCCO)C1=C(O)c2ccccc2C1=O	x	x	x	n[10 µM]	n[11.4 µM]	x
COc1ccc(Cc2nnc(SCc3ccc([N+](=O)[O-])cc3)o2)cc1	7.08µM	x	n	x	x	x
COCCn1nnnc1CN1CCOCC1	n	n	n	n[10 µM]	n	n[9.22 µM]
Cc1ccccc1CNC(=O)c1ccccc1C(=O)O	0.0089µM	n	n	x	n	n
Cc1ccc(N(CC(=O)NCc2cccs2)S(=O)(=O)c2cccs2)cc1	n	-83	n	n	n	n
Cc1nn(-c2ccc(Cl)cc2)c(=O)c2ccccc12	n[9.22 µM]	x	n	n[10 µM]	x	x
Cc1noc(C)c1-c1nccc(N2CCN(C)CC2)n1	x	x	x	n	x	x
COc1cccc(C(=O)COc2ccc3c(C)c(Cc4ccccc4)c(=O)oc3c2C)c1	n	-100	n	n[10 µM]	n	x
NCCC[C@@H](CC(=O)N[C@@H]1CCCC[C@H]1C(=O)N[C@H](CC(=O)N[C@@H](CCC(=O)O)CC(=O)O)Cc1c[nH]c2ccccc12)NC(=O)C[C@H](Cc1c[nH]c2ccccc12)NC(=O)[C@@H]1CCCC[C@H]1N	x	x	x	n[1.9 µM]	n	x
C=CCn1c(CSc2nc3ccccc3s2)nnc1SCC(=O)OCC	n	n	n	n[10 µM]	n	n
CS(=O)(=O)c1ncc(Cl)c(C(=O)Nc2ccc3ccccc3c2)n1	u	x	10µM	n	x	x
COc1ccc(NCc2nnc(SCC(=O)NCc3ccccc3)n2-c2ccccc2OC)cc1	n	-105.8	u	n[1.9 µM]	n	n
COc1cc(Cl)c(C)cc1NC(=O)CSc1ccc(C)cc1	n	n	n	n	n	n
Cc1nn(-c2ccccc2)c(C)c1/C=N/NC(=O)c1cc(-c2ccccc2)n[nH]1	n	-87	n	n[10 µM]	n	n
COC(=O)C1=C(C(=O)OC)[C@@H]2N(Cc3ccccc3)c3ccccc3[C@@]23C[C@@H](C(=O)OC)N(S(=O)(=O)c2c(C)noc2C)C3=N1	x	x	x	n[10 µM]	n[11.4 µM]	x
COc1ccc2c(c1)c1nnc(SC)nc1n2C	n	-88.4	n[7.67 µM]	n[10 µM]	n	n
COc1cccc2[nH]c3c(=O)n(CCN(C)C)cnc3c12	n	-87.2	n	n[0.074 µM]	n	n
COc1cccc(/C=C2\N=C(SC)SC2=O)c1OC	n	-91.2	u	n	n	n
COc1cccc(-n2nnc3c(=O)n(Cc4cccc(F)c4)cnc32)c1	n[9.22 µM]	n	u	n	n	n
O=C1c2ccccc2C(=O)N1c1cccc(-c2nc3ccccc3o2)c1	n	-88.7	n	n	n	u
Cc1noc(C(=O)Nc2ccc3c(c2)OCO3)c1Cl	n	n	n	n	n	n
Cc1ccc(-n2c(=S)[nH]c3c(oc4ccccc43)c2=O)cc1C	n	n	u	n[10 µM]	n	u
Cc1[nH]n(-c2ccccc2)c(=O)c1N=O	0.631µM	x	n	x	x	x
Cc1cn([C@@H]2C[C@H](N=[N+]=N)[C@H](CO)O2)c(=O)[nH]c1=O	x	x	x	n	n	n
Cc1c(C(Nc2ccccn2)c2ccccc2)c(=O)n(-c2ccccc2)n1C (stereo not drawn)	n	-100.0	n	n[10 µM]	n	n
